Results as given in PubChem BioAssay (Tox21).
Results filed as inconclusive are left out. Active and inactive are the calls of the source. Unless noted, calls follow the shape of the full dose curve.

What was measured:
[1] = Nuclear factor erythroid 2-related factor 2/antioxidant responsive element (Nrf2/ARE) small molecule agonists: qHTS cell viability counter screen in human keratinocytes (AID 1919968; active = well fitted curve in the direction sought with a large enough effect in the repeat runs; an effect the other way counts as inactive or inconclusive; also: nearly all actives have a fitted effect of over 55% in size)
Method in brief: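 CellTiter-Fluor fluorescence, read 1 h after reagent, gave viability in the same wells as the ARE-luciferase assay. KeratinoSens cells (1,500/well) had 23 h compound exposure at 37 C/5% CO2 following 5 h plating.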

[2] = Nuclear factor erythroid 2-related factor 2/antioxidant responsive element (Nrf2/ARE) small molecule agonists: luciferase reporter gene qHTS assay in human keratinocytes (AID 1919969); also: nearly all actives have a fitted effect of over 35% in size
[3] = molecular target: Gonadotropin-releasing hormone receptor (Homo sapiens) (UniProt P30968); assay: Human gonadotropin-releasing hormone receptor (GnRHR) small molecule agonists, calcium flux assay in GnRHR-HEK293 cells (AID 1920063); also: nearly all actives have a fitted effect of over 35% in size
Gonadotropin-releasing hormone receptor (Homo sapiens), sequence (P30968 whole entry, looked up): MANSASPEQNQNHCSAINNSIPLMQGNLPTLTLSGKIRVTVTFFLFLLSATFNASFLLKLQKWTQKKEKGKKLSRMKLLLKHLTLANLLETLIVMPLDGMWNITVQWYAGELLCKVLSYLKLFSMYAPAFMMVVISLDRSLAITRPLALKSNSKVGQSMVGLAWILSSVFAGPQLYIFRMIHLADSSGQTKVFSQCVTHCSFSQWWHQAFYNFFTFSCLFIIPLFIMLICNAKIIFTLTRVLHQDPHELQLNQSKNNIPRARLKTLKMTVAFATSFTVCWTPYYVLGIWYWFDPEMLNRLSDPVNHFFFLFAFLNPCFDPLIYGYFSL
Method in brief: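 Agonist mode: compounds at 15 concentrations, in triplicate, went onto calcium dye-loaded GnRHR-HEK293 cells. Intracellular calcium was then followed as 480/540 nm fluorescence at 1 s intervals over 3 min.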

[4] = molecular target: KiSS-1 receptor (Homo sapiens) (UniProt Q969F8); assay: Human kisspeptin (KISS1R) small molecule agonists, calcium flux assay in KISS1R-HEK293 cells (AID 1920064; active = well fitted curve in the direction sought with a large enough effect in the repeat runs; an effect the other way counts as inactive or inconclusive)
KiSS-1 receptor (Homo sapiens), sequence (Q969F8 whole entry, looked up): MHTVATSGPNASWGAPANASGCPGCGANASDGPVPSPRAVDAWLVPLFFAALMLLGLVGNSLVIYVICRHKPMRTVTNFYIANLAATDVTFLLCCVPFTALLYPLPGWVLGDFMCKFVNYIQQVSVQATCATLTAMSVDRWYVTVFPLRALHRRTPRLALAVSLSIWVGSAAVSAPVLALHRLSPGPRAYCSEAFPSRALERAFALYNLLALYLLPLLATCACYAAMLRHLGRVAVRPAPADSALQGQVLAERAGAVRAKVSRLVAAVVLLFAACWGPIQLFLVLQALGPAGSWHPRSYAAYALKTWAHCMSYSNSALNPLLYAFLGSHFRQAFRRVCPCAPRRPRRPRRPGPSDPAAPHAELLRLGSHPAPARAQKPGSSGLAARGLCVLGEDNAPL
Method in brief: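 Agonist mode: intracellular calcium rise tracked at 1 s intervals over 3 min (480/540 nm) immediately after compound addition to dye-loaded KISS1R-HEK293 stable cells. Each compound tested at 15 concentrations in triplicate.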

[5] = G protein-coupled receptor (GPCR) small molecule agonists, calcium flux assay: HEK293 wild type cell line counter screen (AID 1920065)
Method in brief: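 Calcium flux counter screen: compound added in agonist mode at 15 concentrations in triplicate to dye-loaded parental HEK293 cells. Fluorescence (480/540) read kinetically for 3 min; ATP served as positive control.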

[6] = p53 small molecule agonists, cell-based qHTS assay with human liver microsomes: qHTS cell viability counter screen (AID 1963579); also: nearly all actives have a fitted effect of over 45% in size
Method in brief: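 Seed p53RE-bla cells at 4,000 per well; incubate 5 h at 37 C; add compound, human liver microsomes and NADPH; incubate 16 h at 37 C; add CellTiter-Glo; after 30 min at room temperature, read luminescence.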

[7] = p53 small molecule agonists, cell-based qHTS assay with rat liver microsomes: qHTS cell viability counter screen (AID 1963580); also: nearly all actives have a fitted effect of over 45% in size
Method in brief: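 Rat liver microsome (0.5 mg/mL final) and NADPH (0.5 mg/mL final) co-incubation with compounds for 16 h at 37 C on HCT-116 p53RE-bla cells; cytotoxicity taken from intracellular ATP luminescence.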

[8] = p53 small molecule agonists, cell-based qHTS assay: qHTS cell viability counter screen (AID 1963581); also: nearly all actives have a fitted effect of over 45% in size
Method in brief: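 Counter screen read by CellTiter-Glo luminescence (ATP content, 30 min at room temperature), run in the same wells as the beta-lactamase reporter read. HCT-116 p53RE-bla cells saw compounds for 16 h at 37 C.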

[9] = molecular target: 5-hydroxytryptamine receptor 2A (Homo sapiens) (UniProt P28223); assay: 5-hydroxytryptamine receptor 2A (HTR2A) small molecule antagonists, cell-based qHTS assay (AID 1963586); also: nearly all actives have a fitted effect of over 45% in size
5-hydroxytryptamine receptor 2A (Homo sapiens), sequence (P28223 whole entry, looked up): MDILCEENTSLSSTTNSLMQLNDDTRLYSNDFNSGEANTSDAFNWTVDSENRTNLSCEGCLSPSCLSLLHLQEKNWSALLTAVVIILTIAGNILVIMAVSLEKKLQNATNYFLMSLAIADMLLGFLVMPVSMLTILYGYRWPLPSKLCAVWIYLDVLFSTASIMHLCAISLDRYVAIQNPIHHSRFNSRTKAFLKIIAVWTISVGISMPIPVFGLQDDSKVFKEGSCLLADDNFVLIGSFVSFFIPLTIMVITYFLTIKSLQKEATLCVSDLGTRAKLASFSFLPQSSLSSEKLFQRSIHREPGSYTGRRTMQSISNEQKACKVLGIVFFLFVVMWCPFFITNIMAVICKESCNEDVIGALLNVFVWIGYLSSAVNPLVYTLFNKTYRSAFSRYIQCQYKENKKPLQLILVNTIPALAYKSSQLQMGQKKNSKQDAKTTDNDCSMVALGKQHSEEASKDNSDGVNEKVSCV
Method in brief: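 CHO cells stably expressing human HTR2A were plated for 18 h at 37 C, then loaded with calcium dye for 1 h. Compounds were preincubated 5 min at room temperature before DOI (4 nM solution) was added. Kinetic fluorescence was read for 3 min.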

[10] = molecular target: 5-hydroxytryptamine receptor 2A (Homo sapiens) (UniProt P28223); assay: 5-hydroxytryptamine receptor 2A (HTR2A) small molecule agonists, cell-based qHTS assay (AID 1963587); also: nearly all actives have a fitted effect of over 30% in size
Method in brief: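 Kinetic calcium-flux fluorescence (2 min, 1 sec intervals) after compound addition in agonist mode. HTR2A-CHO cells were cultured 18 h, then dye-loaded 1 h at 37 C.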

[11] = molecular target: Muscarinic acetylcholine receptor M1 (Homo sapiens) (UniProt P11229); assay: Cholinergic receptor muscarinic 1 (CHRM1) small molecule antagonists, cell-based qHTS assay (AID 1963588); also: nearly all actives have a fitted effect of over 40% in size
Muscarinic acetylcholine receptor M1 (Homo sapiens), sequence (P11229 whole entry, looked up): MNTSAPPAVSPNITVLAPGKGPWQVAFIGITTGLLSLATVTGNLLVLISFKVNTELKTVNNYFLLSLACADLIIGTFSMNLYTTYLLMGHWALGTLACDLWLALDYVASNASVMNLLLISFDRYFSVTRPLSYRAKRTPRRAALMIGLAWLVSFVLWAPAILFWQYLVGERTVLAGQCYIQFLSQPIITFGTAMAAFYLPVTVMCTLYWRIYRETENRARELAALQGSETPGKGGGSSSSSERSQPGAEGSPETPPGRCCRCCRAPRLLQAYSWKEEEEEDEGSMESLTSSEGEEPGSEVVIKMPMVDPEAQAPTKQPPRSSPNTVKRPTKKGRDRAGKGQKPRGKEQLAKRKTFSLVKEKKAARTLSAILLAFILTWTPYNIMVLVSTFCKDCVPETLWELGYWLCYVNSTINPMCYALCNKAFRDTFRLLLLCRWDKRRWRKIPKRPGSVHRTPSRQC
Method in brief: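 Compounds were tested at 15 concentrations in three independent runs. Dye-loaded CHRM1-CHO cells were exposed 5 min at room temperature before stimulation by acetylcholine added at 50nM. Intracellular calcium was read kinetically on FDSS for 3 min.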

[12] = molecular target: Muscarinic acetylcholine receptor M1 (Homo sapiens) (UniProt P11229); assay: Cholinergic receptor muscarinic 1 (CHRM1) small molecule agonists, cell-based qHTS assay (AID 1963589); also: nearly all actives have a fitted effect of over 35% in size
Method in brief: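 Agonist-mode calcium-flux screen: compounds at 15 concentrations, three independent runs, were pin-transferred onto dye-loaded human CHRM1-CHO cells. Fluorescence was then recorded kinetically every second over minutes.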

[13] = cAMP Responsive Elements (CRE) small molecule agonists, cell-based qHTS assay (AID 1963590)
Method in brief: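 Agonist mode: compound added to CRE-bla HEK 293T cells (2,000/well, 18 h after plating) for 3 h at 37 C/5% CO2. Reporter activity detected via FRET beta-lactamase substrate, 2 h room-temperature loading.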

[14] = cAMP Responsive Elements (CRE) small molecule antagonists, cell-based qHTS assay (AID 1963591; active = well fitted inhibition curve with a large enough effect in the signal ratio in the repeat runs, not every such curve was filed as active; the % refers to the signal ratio)
Method in brief: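 Antagonist mode: compounds are added alongside the adenylyl cyclase activator NKH477 (0.25 uM final) to CRE-bla HEK293T cells for 3 h. LiveBLAzer FRET substrate, 2 h at room temperature, reports bla expression.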

[15] = molecular target: Beta-2 adrenergic receptor (Homo sapiens) (UniProt P07550); assay: Adrenergic beta2 receptor (ADRB2) small molecule antagonists, cell-based qHTS assay (AID 1963592); also: series mostly up to about 92 µM; nearly all actives have a fitted effect of over 50% in size
Beta-2 adrenergic receptor (Homo sapiens), sequence (P07550 whole entry, looked up): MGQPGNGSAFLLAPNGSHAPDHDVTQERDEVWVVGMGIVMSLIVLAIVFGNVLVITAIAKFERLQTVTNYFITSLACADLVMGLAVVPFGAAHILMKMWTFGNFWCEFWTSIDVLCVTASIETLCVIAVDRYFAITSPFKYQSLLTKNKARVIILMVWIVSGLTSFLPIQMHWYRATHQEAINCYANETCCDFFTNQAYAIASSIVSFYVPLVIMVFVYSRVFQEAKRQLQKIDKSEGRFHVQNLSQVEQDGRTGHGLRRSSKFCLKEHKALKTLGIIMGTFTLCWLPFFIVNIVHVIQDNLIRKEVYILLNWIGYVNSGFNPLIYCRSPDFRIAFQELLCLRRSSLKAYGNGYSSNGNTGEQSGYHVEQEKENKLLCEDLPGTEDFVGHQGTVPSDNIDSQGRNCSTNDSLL
Method in brief: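 Assay format: CHO-ADRB2 cells, 18-20hr seeding at 37C/5% CO2, then compound plus 1nM isoproterenol agonist mix for 0.5hr RT. Homogeneous time-resolved fluorescence cAMP detection after 1hr, expressed as 665/615 nm ratio.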

[16] = molecular target: Beta-2 adrenergic receptor (Homo sapiens) (UniProt P07550); assay: Adrenergic beta2 receptor (ADRB2) small molecule agonists, cell-based qHTS assay (AID 1963593);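 also: CHO cells stably overexpressing human ADRB2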
Method in brief: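 CHO cells stably over-expressing ADRB2 were plated overnight at 37C, then dosed with compounds plus a stimulation mix containing 100uM IBMX and 25uM Ro-20-1724 for 0.5hr at room temperature. cAMP was measured by HTRF competition, 1hr.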

[17] = molecular target: D(2) dopamine receptor (Homo sapiens) (UniProt P14416); assay: Dopamine D2 receptor (DRD2) small molecule agonists, cell-based qHTS assay (AID 1963594); also: nearly all actives have a fitted effect of over 35% in size
D(2) dopamine receptor (Homo sapiens), sequence (P14416 whole entry, looked up): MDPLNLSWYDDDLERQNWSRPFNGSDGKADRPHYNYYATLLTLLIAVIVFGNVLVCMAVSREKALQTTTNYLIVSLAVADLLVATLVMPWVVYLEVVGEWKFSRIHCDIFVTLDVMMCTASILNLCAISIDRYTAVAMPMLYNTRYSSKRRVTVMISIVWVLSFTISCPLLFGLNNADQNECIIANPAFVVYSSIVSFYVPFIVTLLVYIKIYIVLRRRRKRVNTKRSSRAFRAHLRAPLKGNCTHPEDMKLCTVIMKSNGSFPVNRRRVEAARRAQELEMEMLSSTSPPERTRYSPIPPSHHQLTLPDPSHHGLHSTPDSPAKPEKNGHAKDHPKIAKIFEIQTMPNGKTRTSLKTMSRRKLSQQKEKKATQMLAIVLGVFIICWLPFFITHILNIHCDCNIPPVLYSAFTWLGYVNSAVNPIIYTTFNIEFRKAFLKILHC
Method in brief: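 cAMP accumulation in DRD2-HEK293 cells measured by HTRF after 1 h detection; compounds added 10 min before NKH477 (200nM […]) forskolin-analogue stimulation, 30 min at room temperature, with Ro20-1724 present at 0.1 mM final.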

[18] = molecular target: D(2) dopamine receptor (Homo sapiens) (UniProt P14416); assay: Dopamine D2 receptor (DRD2) small molecule antagonists, cell-based qHTS assay (AID 1963595; active = well fitted inhibition curve with a large enough effect in the signal ratio in the repeat runs, with a control signal flat; the % refers to the signal ratio)
Method in brief: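 HTRF cAMP read-out at 665 and 620 nm emission (340 nm excitation). Antagonist mode: compounds were tested against 12 nM quinpirole in DRD2-HEK293 cells, with 200 nM NKH477 raising cAMP and 0.1 mM Ro20-1724 blocking its breakdown.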
% is scaled to controls: 0 for no effect and ±100 for the full control effect.

C=CC(=O)N1CCOCC1
inactive: Potency [1] | Potency [2] | Potency [3] | Potency [4] | Potency [5] | Potency [6] | Potency [7] | Potency [8] | Potency [9] | Potency [10] | Potency [11] | Potency [12] | Potency [13] | Potency [14] | Potency [15] | Potency [16] | Potency [17] | Potency [18]

O=S(=O)(O)SSS(=O)(=O)O
inactive: Potency [1] | Potency [2] | Potency [3] | Potency [4] | Potency [5] | Potency [6] | Potency [7] | Potency [8] | Potency [9] | Potency [10] | Potency [11] | Potency [12] | Potency [13] | Potency [14] | Potency [15] | Potency [16] | Potency [17] | Potency [18]

CC1(C)CCC[C@]2(C)[C@H]3CCO[C@]3(C)CC[C@@H]12
inactive: Potency [1] | Potency [2] | Potency [3] | Potency [4] | Potency [5] | Potency [6] | Potency [7] | Potency [8] | Potency [9] | Potency [10] | Potency [11] | Potency [12] | Potency [13] | Potency [14] | Potency [15] | Potency [16] | Potency [17] | Potency [18]

CO[C@@]1(NC(=O)Cc2cccs2)C(=O)N2C(C(=O)O)=C(COC(N)=O)CS[C@@H]21
inactive: Potency [1] | Potency [2] | Potency [3] | Potency [4] | Potency [5] | Potency [6] | Potency [7] | Potency [8] | Potency [9] | Potency [10] | Potency [11] | Potency [12] | Potency [13] | Potency [14] | Potency [15] | Potency [16] | Potency [17] | Potency [18]

CCCCCCCCCCCCCCCCCBr
inactive: activity change, negative = cytotoxicity [1] 2.19% [at 19 µM] | activity, positive = activation [2] -1.2% [at 19 µM] | activity change [3] 0.321% [at 11.8 µM, hits give high values] | activation [4] 0.212% [at 15.8 µM] | activation [5] -0.0398% [at 11.8 µM] | activity change, negative = cytotoxicity [6] 5.38% [at 13.5 µM] | activity change, negative = cytotoxicity [7] 0.54% [at 13.5 µM] | activity change, negative = cytotoxicity [8] 3.13% [at 13.5 µM] | activity, negative = inhibition [9] 31.5% [at 12.7 µM] | activation [10] 0.832% [at 15.9 µM] | activity, negative = inhibition [11] 7.9% [at 12.6 µM] | activation [12] -0.0212% [at 15.8 µM] | activation [13] -0.0773% [at 19 µM] | activity change, negative = inhibition [14] -5.99% [at 18.9 µM] | activity change, negative = inhibition [15] 0.719% [at 19 µM] | activation [16] 8.09% [at 19 µM] | activation [17] -0.0433% [at 19 µM] | activity change, negative = inhibition [18] 0.232% [at 18.9 µM]

C=C1CCC2CC1C2(C)C (stereo not given)
inactive: Potency [1] | Potency [2] | Potency [3] | Potency [4] | Potency [5] | Potency [6] | Potency [7] | Potency [8] | Potency [9] | Potency [10] | Potency [11] | Potency [12] | Potency [13] | Potency [14] | Potency [15] | Potency [16] | Potency [17] | Potency [18]

O=[N+]([O-])c1cccc(Cl)c1Cl
inactive: Potency [1] | Potency [2] | Potency [3] | Potency [4] | Potency [5] | Potency [6] | Potency [7] | Potency [8] | Potency [9] | Potency [10] | Potency [11] | Potency [12] | Potency [13] | Potency [14] | Potency [15] | Potency [16] | Potency [17] | Potency [18]

CC(=O)OC1C2(C)CCC(C2)C1(C)C (stereo not given)
inactive: Potency [1] | Potency [2] | Potency [3] | Potency [4] | Potency [5] | Potency [6] | Potency [7] | Potency [8] | Potency [9] | Potency [10] | Potency [11] | Potency [12] | Potency [13] | Potency [14] | Potency [15] | Potency [16] | Potency [17] | Potency [18]

CCCCCCCCCCC=O
inactive: Potency [1] | Potency [2] | Potency [3] | Potency [4] | Potency [5] | Potency [6] | Potency [7] | Potency [8] | Potency [9] | Potency [10] | Potency [11] | Potency [12] | Potency [13] | Potency [14] | Potency [15] | Potency [16] | Potency [17] | Potency [18]

NNC(=O)CP(=O)(c1ccccc1)c1ccccc1
inactive: Potency [1] | Potency [2] | Potency [3] | Potency [4] | Potency [5] | Potency [6] | Potency [7] | Potency [8] | Potency [9] | Potency [10] | Potency [11] | Potency [12] | Potency [13] | Potency [14] | Potency [15] | Potency [16] | Potency [17] | Potency [18]

C=C[Si](OC)(OC)OC
inactive: Potency [1] | Potency [2] | Potency [3] | Potency [4] | Potency [5] | Potency [6] | Potency [7] | Potency [8] | Potency [9] | Potency [10] | Potency [11] | Potency [12] | Potency [13] | Potency [14] | Potency [15] | Potency [16] | Potency [17] | Potency [18]

CCNC(=O)NCc1cccc(Cl)c1
inactive: Potency [1] | Potency [2] | Potency [3] | Potency [4] | Potency [5] | Potency [6] | Potency [7] | Potency [8] | Potency [9] | Potency [10] | Potency [11] | Potency [12] | Potency [13] | Potency [14] | Potency [15] | Potency [16] | Potency [17] | Potency [18]

CC1=C(C=O)C(C)(C)CCC1
inactive: Potency [1] | Potency [2] | Potency [3] | Potency [4] | Potency [5] | Potency [6] | Potency [7] | Potency [8] | Potency [9] | Potency [10] | Potency [11] | Potency [12] | Potency [13] | Potency [14] | Potency [15] | Potency [16] | Potency [17] | Potency [18]

CC(C)C(C)C
inactive: Potency [1] | Potency [2] | Potency [3] | Potency [4] | Potency [5] | Potency [6] | Potency [7] | Potency [8] | Potency [9] | Potency [10] | Potency [11] | Potency [12] | Potency [13] | Potency [14] | Potency [15] | Potency [16] | Potency [17] | Potency [18]

Cc1c(Cl)cccc1Cl
inactive: Potency [1] | Potency [2] | Potency [3] | Potency [4] | Potency [5] | Potency [6] | Potency [7] | Potency [8] | Potency [9] | Potency [10] | Potency [11] | Potency [12] | Potency [13] | Potency [14] | Potency [15] | Potency [16] | Potency [17] | Potency [18]
